Test results taken from PubChem BioAssay.
Activity calls are given as the source filed them.

What was measured:
[1] = compound effects on lung adenocarcinoma cell viability – A549, calcein-AM fluorescence, 48 h, basal, profiling panel (AID 1162); conditions: higher = more signal
[2] = compound effects on differentiated 3T3-L1 adipocyte viability – cell-based, 3T3-L1 adipocytes, calcein-AM fluorescence, 48 h, basal, profiling panel (AID 1163); conditions: 3T3-L1 adipocytes viability, higher = more signal
[3] = compound effects on hepatocellular carcinoma cell viability – HepG2, calcein-AM fluorescence, 48 h, basal, profiling panel (AID 1164); conditions: higher = more signal
[4] = compound effects on multiple myeloma cell viability – MM1S, calcein-AM fluorescence, 48 h, basal, profiling panel (AID 1165); conditions: higher = more signal
[5] = calcein-AM signal in unstimulated myeloma cells – cell-based, calcein-AM fluorescence, 48 h, PK04 Diversity Set, profiling panel (AID 1166); conditions: RPMI8226 myeloma viability, higher = more signal;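 note: cells grown under basal conditions without added stimulus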
[6] = JC-1 mitochondrial signal, unstimulated HepG2 cells – cell-based, JC-1 fluorescence, 24 h, 100 nL compound, profiling panel (AID 1167); conditions: HepG2 mitochondrial potential, higher = more signal
[7] = JC-1 mitochondrial signal, unstimulated adipocytes – cell-based, JC-1 fluorescence, 3T3-L1 adipocytes, 24 h, 100 nL compound, profiling panel (AID 1168); conditions: JC-1 mitochondrial fluorescence, higher = more signal, called active from +8 up or from −8 down
[8] = JC-1 mitochondrial signal, unstimulated myeloma cells – cell-based, JC-1 fluorescence, RPMI8226, 24 h, 100 nL compound, profiling panel (AID 1169); conditions: JC-1 mitochondrial potential fluorescence, higher = more signal
[9] = JC-1 mitochondrial signal, unstimulated MM1S myeloma – cell-based, JC-1 fluorescence, 24 h, 100 nL compound, profiling panel (AID 1170); conditions: MM1S mitochondrial potential, higher = more signal
[10] = resazurin metabolic signal in A549 cells – cell-based, resazurin fluorescence, 24 h, PK04 Diversity Set, profiling panel (AID 1171); conditions: A549 viability, higher = more signal, called active from +8 up or from −8 down
Note: test concentration not given here.

SMILES	z-score [1]	z-score [2]	z-score [3]	z-score [4]	z-score [5]	z-score [6]	z-score [7]	z-score [8]	z-score [9]	z-score [10]
C[C@@]1([C@@H](NS(=O)(=O)c2cccc3cccnc23)c2ccc(-c3ccccc3)cc2)C[C@H]1C1CCCCC1	-1	-0.516	-1.04	-1.28	-1.08	-1.46	-0.399 (inactive)	0.698	-1.72	-0.892 (inactive)
C=CCNC(=O)[C@H]1[C@@H]2C(=O)O[C@@H](c3ccccc3)[C@@H](c3ccccc3)N2[C@@H](c2ccc(O)cc2)[C@]12C(=O)Nc1ccc(C#CCC(C(=O)OC)C(=O)OC)cc12	0.33	-0.0589	0.102	-2.95	-4.12	-0.922	-0.363 (inactive)	-0.891	0.111	0.0955 (inactive)
[N-]=[N+]=NCc1ccccc1[C@H]1OC(c2ccc(OCCCO)cc2)=N[C@@]1(Cc1ccccc1N=[N+]=[N-])C(=O)O	-0.374	-1.69	0.312	-0.934	-0.984	-2.04	0.0914 (inactive)	-0.763	-0.596	0.216 (inactive)
COC(=O)[C@@]1(Cc2ccc(OC)cc2)[C@@H]2[C@@H](CC(=O)[C@H]2CC(=O)C(=O)N(C)C)CN1C(=O)c1ccccc1	-1.45	-0.18	-0.923	-2.24	-4.62	1.1	-0.169 (inactive)	-0.735	-2.16	-2.28 (inactive)
CN1C(=O)C2C(C1=O)C1C=C(CCCO)C2C(C2CC2)N1C (stereo not given)	-0.0397	-0.333	0.019	0.828	0.929	1.18	0.693 (inactive)	-0.786	-0.641	-1.61 (inactive)
O=C1O[C@H](c2ccccc2)[C@H](c2ccccc2)N2[C@H]1[C@@H](C(=O)N1CCCCCCC1)[C@]1(C(=O)Nc3ccc(C#CCCO)cc31)[C@H]2c1ccc(O)cc1	1.53	0.0496	1.22	-0.149	0.0392	0.638	0.547 (inactive)	-0.146	-0.979	0.798 (inactive)
[N-]=[N+]=Nc1ccccc1C[C@]1(C(N)=O)COC(c2ccc(OCCCO)cc2)=N1	-0.193	0.936	0.0027	-0.286	-0.334	0.253	-0.298 (inactive)	-0.964	-0.942	0.246 (inactive)
C=CCNC(=O)[C@H]1[C@@H]2C(=O)O[C@@H](c3ccccc3)[C@@H](c3ccccc3)N2[C@@H](c2ccc(O)cc2)[C@]12C(=O)Nc1ccccc12	1.94	0.816	1.51	-0.0148	-0.836	-0.948	-0.586 (inactive)	0.105	0.24	0.552 (inactive)
C=CCC(OC(C)=O)[C@@H]1[C@@H](N(Cc2cccc3ccccc23)C(=O)c2ccc(C)cc2)c2cc(OCCCO)ccc2N1C(=O)Cc1ccc2ccccc2c1 (stereo not given in full)	0.396	1.05	1.55	0.83	0.986	3.54	0.598 (inactive)	0.152	-0.984	0.433 (inactive)
O=C1C2C=CC(C(O)C3CC=CCC3)N(Nc3ccc([N+](=O)[O-])cc3)C2C(=O)N1c1ccccc1 (stereo not given)	-0.562	0.243	-1.55	0.25	-0.738	-1.02	-1.43 (inactive)	-0.374	0.000383	-0.383 (inactive)
CO[C@H]1O[C@H](CO)[C@@H](OC(=O)CCc2ccccc2)[C@@H]2OC(=O)[C@@H](Cc3ccc4ccccc4c3)C/C=C/C[C@H](Cc3ccc4ccccc4c3)C(=O)O[C@@H]12	1.39	0.284	1.27	-0.52	0.0085	0.111	0.945 (inactive)	0.761	0.0944	-1.39 (inactive)
C=C(COC)C(=O)CC[C@@H](OC(=O)c1ccccc1-c1ccccc1C(=O)O)c1ccccc1OCCO	-0.184	0.615	-0.248	-3.31	-3.75	-1.13	-0.305 (inactive)	-0.88	-1.84	0.393 (inactive)
C=C[C@H](OC)[C@@H](O)c1ccc(OC)c(O)c1	-0.107	-0.678	1.69	-0.166	-0.991	1.26	0.503 (inactive)	0.5	0.443	-0.112 (inactive)
C=CC[C@]1(C(=O)NCCN2CCOCC2)N=C(c2ccc(OCCCO)cc2)O[C@H]1c1ccccc1	-0.139	-0.0761	-0.0656	-0.736	0.0634	-0.607	-0.442 (inactive)	-0.176	-0.255	1.63 (inactive)
O=C1OC[C@@H](c2ccccc2)n2cc(/C=C/c3ccccc3)cc21	-0.235	1.75	-0.202	-0.472	-0.597	-0.564	0.156 (inactive)	-0.161	-0.735	0.229 (inactive)
COC(=O)[C@@]1(Cc2ccc(F)cc2)[C@H]2c3cc(C(=O)N4CCCC4)n(Cc4ccc(OC(F)(F)F)cc4)c3C[C@H]2CN1C(=O)c1ccccc1	-1.21	-0.749	0.0322	-1.04	-0.55	-0.269	-1.35 (inactive)	-0.603	-0.787	-0.165 (inactive)

SMILES	z-score [1]	z-score [2]	z-score [3]	z-score [4]	z-score [5]	z-score [6]	z-score [7]	z-score [8]	z-score [9]	z-score [10]
CCOC(=O)C1=CCC(c2ccncc2)N(S(=O)(=O)c2ccc(C)cc2)C1 (stereo not given)	-1.72	-0.784	-1.37	-2.28	-1.31	-1.41	0.561 (inactive)	0.115	-1.61	-0.44 (inactive)
COc1ccc([Si](C)(C)[C@@H]2[C@@H](CC(=O)N3CCC[C@H]3CO)O[C@]3(C(=O)N(Cc4cccc(N5C(=O)c6cccc7cccc5c67)c4)c4ccccc43)[C@H]2C)cc1	-1.07	1.29	-3.23	-2.44	-4.33	-0.907	0.522 (inactive)	-1.05	-1.01	-1.53 (inactive)
COCCOC(=O)N1C(=O)[C@@]2(c3cc(C#CCNC(N)=O)ccc31)[C@H](c1ccc(O)cc1)N1[C@H](c3ccccc3)[C@H](c3ccccc3)OC(=O)[C@H]1[C@@H]2C(=O)N1CCc2cc(OC)c(OC)cc2C1	0.571	-0.065	-0.281	-0.72	0.542	-1.82	-0.338 (inactive)	0.0593	0.583	0.0875 (inactive)
C=CCOC(=O)[C@H]1[C@@H]2C(=O)O[C@@H](c3ccccc3)[C@@H](c3ccccc3)N2[C@@H](c2ccc(OCCOC(=O)[C@H]3C[C@H]4C(=O)NCC(=O)N4[C@H]3c3ccc(O)cc3)cc2)[C@]12C(=O)Nc1ccccc12	-0.759	0.645	-1.05	0.117	-0.259	-1.42	0.962 (inactive)	-0.356	-0.821	0.729 (inactive)
C=CCNC(=O)[C@H]1[C@@H]2C(=O)O[C@@H](c3ccccc3)[C@@H](c3ccccc3)N2[C@@H](c2ccc(O)cc2)[C@]12C(=O)N(C(=O)OCCOC)c1ccc(C#Cc3ccc(OC)cc3)cc12	-0.98	-1.44	0.147	-1.26	-1.2	-1.62	0.202 (inactive)	-0.625	-0.804	-0.0733 (inactive)
COc1ccc(CCNC(=O)[C@@H]2c3ccccc3C(=O)N(Cc3cc(F)cc(C(F)(F)F)c3)[C@H]2c2ccc(CO)cc2)cc1	2.41	1.33	0.492	-0.696	0.36	1.98	0.17 (inactive)	-0.455	0.558	1.3 (inactive)
CC1C2C(CCCO)=CC(C3C(=O)N(C)C(=O)C23)N1Cc1cccc(OC(F)(F)F)c1 (stereo not given)	-0.45	0.924	-0.399	-0.83	-0.423	0.779	0.0323 (inactive)	0.258	0.675	-0.791 (inactive)
OCCCc1cc[n+](Cc2cc3c(cc2Br)OCO3)cc1	-0.322	0.504	-0.325	0.4	-0.419	0.138	0.506 (inactive)	-0.437	1.39	-0.298 (inactive)
O=C(NCCN1CCOCC1)[C@@H]1c2ccccc2C(=O)N(CC23CC4CC(CC(C4)C2)C3)[C@H]1c1ccc(CO)cc1	-0.0791	1.43	0.45	-0.846	-0.327	2.95	-0.634 (inactive)	0.434	-0.388	1.8 (inactive)
CCOC(=O)C1=CC[C@@H](c2ccccc2)N(S(=O)(=O)c2ccc(C)cc2)[C@@H]1C#N	0.25	-0.415	0.278	-3.21	-2.77	0.43	0.726 (inactive)	-0.791	-2.41	0.433 (inactive)
COCCCNC(=O)[C@@]1(c2ccc([N+](=O)[O-])cc2)CC(=O)N(C2CCCCC2)[C@@H]1c1ccc(CO)cc1I	1.22	0.944	0.857	-1.41	-0.0154	2.88	0.802 (inactive)	0.496	0.106	1.38 (inactive)
O=C1N(Cc2ccccc2)c2ccccc2C[C@@]12N=C(c1ccc(OCCCO)cc1)O[C@H]2c1ccccc1	-1.32	0.84	-1.86	-3.33	-4.24	-0.237	-0.0792 (inactive)	-1.29	0.811	-1.63 (inactive)
COCCOC(=O)N1C(=O)[C@@]2(c3cc(C#CCNC(N)=O)ccc31)[C@H](C(N)=O)[C@H]1C(=O)O[C@H](c3ccccc3)[C@H](c3ccccc3)N1[C@@H]2c1ccc(O)cc1	1.05	-0.142	0.779	0.394	-0.896	-0.507	-0.0468 (inactive)	-0.883	0.326	1.22 (inactive)
CCCC=C(CCC)[C@@H](NC(=O)c1ccc(C(=O)OC)cc1)c1ccc(C(=O)OC)cc1	-1.48	-0.454	-1.54	-1	-1.59	-0.261	-1.28 (inactive)	-0.342	-1.15	0.69 (inactive)
CCc1cccc(NC(=O)O[C@H]2[C@H](OC(=O)Nc3ccccc3-c3ccccc3)[C@H](OC(=O)Nc3ccccc3-c3ccccc3)[C@@H](OC)O[C@@H]2CO)c1	-2.01	-0.228	-1.7	-1.62	-0.201	-0.812	-0.398 (inactive)	-0.841	-1	-0.684 (inactive)
